Results as given in PubChem BioAssay AID777 (Sanford-Burnham Center for Chemical Genomics, 2007).
In all, about 96,000 compounds went through this assay and about 19,000 (20%) were called active.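 How the source made its calls: active means blocking of liver enzyme CYP2C9 beyond about 50% at 5 µM (limit read from the data); inactive means the rest.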 Only a sample is shown.

Each molecule was assayed against Cytochrome P450 2C9 (Homo sapiens) (UniProt P11712) (assay: blockers of cytochrome P450 2C9 activity – biochemical, luminescence, ADME assay, primary screen (AID 777)). Conditions: CYP2C9 Supersomes, luciferin-H conversion, at 5 µM, active compounds read high.
Sequence of Cytochrome P450 2C9 (Homo sapiens) (P11712 whole entry, looked up): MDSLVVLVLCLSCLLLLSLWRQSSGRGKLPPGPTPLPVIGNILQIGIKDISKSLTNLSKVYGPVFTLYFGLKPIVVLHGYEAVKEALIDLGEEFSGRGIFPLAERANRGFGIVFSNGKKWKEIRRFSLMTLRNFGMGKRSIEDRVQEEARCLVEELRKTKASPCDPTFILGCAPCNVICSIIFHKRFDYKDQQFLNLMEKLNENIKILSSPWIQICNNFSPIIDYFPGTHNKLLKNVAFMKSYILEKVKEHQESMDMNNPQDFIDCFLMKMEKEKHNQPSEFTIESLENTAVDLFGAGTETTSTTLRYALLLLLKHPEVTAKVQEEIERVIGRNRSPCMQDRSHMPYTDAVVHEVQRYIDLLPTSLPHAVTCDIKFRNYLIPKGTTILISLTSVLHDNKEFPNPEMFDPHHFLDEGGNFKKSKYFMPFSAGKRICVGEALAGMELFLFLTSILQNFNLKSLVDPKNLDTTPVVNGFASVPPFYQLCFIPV

inhibition, inactive:
Cc1ccc(S(=O)(=O)/N=C(\CN2CCOCC2)N2CCOCC2)cc1 7.1%, CCOCCN(C=O)c1cccc(OC)c1 -20.4%, CC(=O)c1cnc(SCCN2C(=O)c3ccccc3C2=O)nc1C 13.5%, COC(=O)c1ccc2c(c1)S(=O)(=O)NC(=NCCCN1CCOCC1)S2 11.4%, Nn1c(SCC(=O)NC2CCCC2)nnc1-c1ccccc1F 8.6%, C/C(=C(\C#N)C(=O)NCCCN1CCOCC1)N(C)C -16.4%, Cc1onc(-c2c(Cl)cccc2Cl)c1C(=O)c1c[nH]c(C(=O)NC2CC2)c1 7.6%, CCOc1ccc2[nH]c(=O)c(CN(CCCO)C(C)=O)cc2c1 -9.6%, CCOC(=O)c1csc(NC(=O)c2ccc(S(=O)(=O)N3CCCC3)cc2)n1 -12.7%, Cc1nc2nc(COc3ccccc3)[nH]n2c(=O)c1Cc1ccccc1 17.5%, C/C(=N/NC(=O)c1ccc(NC(=O)c2ccc(F)cc2)cc1)c1ccccc1 3.1%, N/C(=N\OC(=O)CCc1ccccc1)c1ccc(Cl)cc1 8.3%, CCOc1nnc(C)c2c(C)n(-c3cccc(Cl)c3)nc12 28.6%, O=C(OC1CCOC1=O)c1ccc(-c2nc3ccccc3s2)s1 (stereo unspecified) 4.9%, COc1ccc2oc(C)c(NC(C)=O)c2c1 -8.9%, Cc1ccc(CNC(=O)C2CC(c3ccccc3[N+](=O)[O-])=NO2)o1 (stereo unspecified) -18.8%, C/C(=N\O)C1(C)N(O)C(C)(C)C(c2ccc(Br)cc2)=[N+]1[O-] (stereo unspecified) -4.6%, O=C(O)C1CCN(S(=O)(=O)N2CCOCC2)CC1 3.6%, CC(=O)N1CCN(C(=O)Nc2cccc(C(F)(F)F)c2)CC1 4.5%, Cc1cccc(NC(=O)c2sc3nc4c(c(-c5ccco5)c3c2N)CCC4)c1 17.9%, Cc1ccc(NC(=S)NC2CCCC2)cc1 29.5%, CN(C(=O)CSc1nc(C2CC2)nc2ccccc12)c1nc(-c2ccccc2)cs1 39.9%, C=CCN(N=Nc1cccc([N+](=O)[O-])c1)c1cccc([N+](=O)[O-])c1 46.4%, C1=C(N2CCOCC2)/C(=C/c2nc3ccccc3[nH]2)CC1 11.9%, CC(C)CCOc1ccc(C(=O)C[N+]2(C)CCOCC2)cc1 11%, CCNc1nc(NCC)nc(N(C)n2cnnc2)n1 15.7%, O=S(N1CCCCCC1)C12CC3CC(CC(C3)C1)C2 (stereo unspecified) 9.9%, CC(C)Cn1cnc2c1c(=O)n(CC(O)c1ccccc1)c(=O)n2CC(C)C (stereo unspecified) -5.7%, O=C(O)CN(Cc1ccco1)S(=O)(=O)c1ccccc1 -2.7%, Cc1ccc(Cn2nnc3c(=O)n(CC(=O)N4CCCCC4)cnc32)cc1 -4.1%, COc1cccc(N2C(=O)CC(N3CCN(S(=O)(=O)c4ccccc4)CC3)C2=O)c1 (stereo unspecified) 6.5%, COc1ccc(Cl)cc1NC(=O)CN(C)C(=O)CNC(=O)C12CC3CC(CC(C3)C1)C2 44.8%, C=CCn1c(Oc2ccc(C(=O)OC)cc2)nc2c1c(=O)n(C)c(=O)n2C 8.4%, Cc1ccccc1-n1nnc2c(=O)oc3ccccc3c21 5.8%, CCN(CC)CCN1C(=O)C(=O)/C(=C(/O)c2ccc(OC)c(OC)c2)C1c1ccccn1 (stereo unspecified) -10.7%, CCCNC(=O)Nc1ccccc1C(=O)Nc1ccc(OC)cc1 44.3%, CC(C)C(c1nnnn1C1CCCC1)N1CCN(c2ccccc2F)CC1 (stereo unspecified) 8.2%, CN(C)CCCNc1c2c(c(C#N)c3nc4ccccc4n13)CCC2 7.3%, Cc1ccc(S(=O)(=O)N2CCOCC2)cc1C(=O)NCc1ccc(F)cc1 31.6%, CCOC(=O)N1CCN(Cc2nc3c(c(=O)n(C)c(=O)n3C)n2Cc2ccccc2)CC1 9.9%, CCC(C)n1[nH]c(=O)c2c(C)cc(C)nc21 (stereo unspecified) 10.8%, CCOc1ccc2[nH]c(=O)c(CN(Cc3nnnn3Cc3ccccc3)CC3CCCO3)cc2c1 (stereo unspecified) 13%, COc1ccc(OCCCON2C(=O)c3ccccc3C2=O)cc1 7.6%, CC(C)C(=O)N1c2ccccc2NC2=C(C(=O)CCC2)C1c1ccc(N(C)C)cc1 (stereo unspecified) 16.8%, Cc1cc(C(=O)CC#N)c(C)n1CC(F)(F)F 19.4%, OC(CN1C2=NCCCN2c2ccccc21)c1ccc(Br)cc1 (stereo unspecified) 17.7%, Cc1cccc(-n2c(N)cc(=O)nc2SC(C)C(=O)NC2CCCCC2)c1 (stereo unspecified) 27.7%, Cc1cc(OC(=O)c2ccc(Cl)cc2)cc(=O)n1C 32%, CCCS(=O)(=O)N1CCC(C(=O)NCCCN(C)Cc2ccccc2)CC1 20.7%, CCCOc1ccc(N2C(=O)CC(N(CCc3ccc(S(N)(=O)=O)cc3)C(C)=O)C2=O)cc1 (stereo unspecified) -11.4%, Cc1cc(Cl)ccc1N1C(=O)CC(SCCC(=O)O)C1=O (stereo unspecified) 35.2%, COC(=O)c1ccc(S(=O)(=O)N2CCC(c3nc4ccccc4o3)CC2)cc1 16.8%, O=C(NCc1ccc(Cl)c(Cl)c1)c1cccnc1 14.6%, CCOc1c2ccc(C(=O)NCc3ccc4c(c3)OCO4)cc2nn1C 41.4%, Cc1nnc(SCC(=O)NC2CCCC2)s1 11.5%, O=C(Nc1ccon1)c1sc2ccccc2c1Cl -23.1%, O=C(CCn1c(=S)[nH]c2ccccc2c1=O)NCCCN1CCCC1=O -4.6%, Cc1ccc(C(c2nnnn2CS(=O)(=O)c2ccc(C)cc2)N2CCC(C(N)=O)CC2)cc1 (stereo unspecified) 6.2%, CCCN1C(=O)C(NC(C)=O)c2cc(OC)ccc21 (stereo unspecified) -5.4%, CN(C)Cc1c(O)ccc2occ(C(O)c3ccccc3)c12 (stereo unspecified) -6.6%, COc1ccc(C(=O)Nc2nc(-c3ccc(OC)cc3)c(-c3ccc([N+](=O)[O-])cc3)s2)cc1 19.7%, COC(=O)c1ccccc1NC(=O)Cn1nc(C(F)(F)F)c2c1CCC2 17.4%, Cc1ccc2c(c1)N(C(=O)CCC(=O)N1CCc3ccccc3C1)CCO2 13.6%, CCCCCCC(=O)N(O)C1CC(=O)N(c2ccccc2)C1=O (stereo unspecified) -18.5%, CCOc1ccc(CN2CCCN(C)CC2)cc1 -7.8%, COc1ccc(Oc2c(Cl)cnn(-c3ccccc3)c2=O)cc1 18.9%, Cc1ccc(F)c(NC(=O)CCc2ccccc2)c1 -15.7%, COc1cc(SC)ccc1C(=O)NCCOc1ccccc1Cl 28.9%, Cc1cc(OCCOc2cccc3cccnc23)c(C)cc1Cl -170%, CON(C)S(=O)(=O)c1ccc2c(c1)NC(=O)C1CCCN21 (stereo unspecified) 44%, O=C(Cn1nnc(-c2ccccc2)n1)NCc1ccccc1 -11.3%, COCCNC(=O)CN(C(=O)CCC(=O)Nc1cc(C)on1)c1ccc(C)cc1C -2.4%, COc1ccccc1N=C1SC(C)CN1C(=O)C1CCC1 (stereo unspecified) -6.6%, COc1cc(OC)c(C(=O)NC2CC(C)(C)NC(C)(C)C2)cc1OC -0.9%, Cc1cc(C)cc(NC(=O)c2cccc(NC(=O)C3C4CC5OC(=O)C3C5C4)c2)c1 (stereo unspecified) -1.1%, CCOC(=O)c1cc2cc(C)ccc2[nH]1 13.9%, COc1ccc(-n2nnc3c(=O)n(CC(=O)OCc4ccccc4)cnc32)cc1 -16%, Cc1ccc2nc(-c3ccc(SCC(=O)Nc4cc(C)on4)nc3)[nH]c2c1 2.6%, CC(C)c1ccc(OCC(O)Cn2cnc3ccccc32)cc1 (stereo unspecified) 8.1%, CC(=O)N1CCN(c2ccc(NCc3ccc(C(C)C)cc3)cc2)CC1 37%, Cn1c(CCN2CCCCCC2)nc2cc(NC(=O)Nc3ccccc3)ccc21 -0.2%, CCC(C)NC(=O)N[C@@H](CCSC)C(=O)O (stereo partly specified) 8.8%

inhibition, active:
COCCn1c(CN2CCC(Cc3ccccc3)CC2)nc2c1c(=O)n(C)c(=O)n2C 54.2%, COC(=O)c1ccc(NC(=O)c2ccccc2NS(=O)(=O)c2ccccc2)cc1 96.1%, CC(c1nnc(SCC(=O)Nc2sccc2C#N)n1-c1ccc(Cl)cc1)N(C)C (stereo unspecified) 50.8%, O=C1/C(=C/c2cccs2)CCc2ccccc21 72.8%, CCCCOc1ccc(Cl)cc1CSc1nncn1N 74.2%, CCCc1[nH]nc2c1C(c1c(C)nn(-c3ccccc3)c1Cl)C(C#N)=C(N)O2 (stereo unspecified) 52.8%, COc1ccc(Cc2nnc(NS(=O)(=O)Cc3ccccc3)s2)cc1 60.3%, O=C(Nc1ccc(Br)cc1)c1cccc(NC(=O)C2C3CC4OC(=O)C2C4C3)c1 (stereo unspecified) 66.4%, CCSc1nc(-c2ccc(OC)cc2)cc(-c2ccc(OC)cc2)c1C#N 75.3%, CCNS(=O)(=O)c1ccc(NC(=O)Nc2cccc(OC)c2)cc1 59.5%, Cc1ccc(NC(=O)C(C)c2cccc(C(=O)c3ccccc3)c2)cc1 (stereo unspecified) 57.9%, O=C(Nc1nc2cc3c(cc2s1)OCCO3)c1cccc(S(=O)(=O)N2CCOCC2)c1 50.9%, Cc1cccc(S(=O)(=O)CC(=O)Nc2nc(-c3ccccc3)cs2)c1 91.4%, Cn1c2c(c(=O)n(C)c1=O)C(c1cccc([N+](=O)[O-])c1)Nc1ccccc1O2 (stereo unspecified) 50.4%, COc1ccccc1C(=O)N1CCN=C1SCc1cccnc1 58.4%, CCn1nc(C(=O)OCC(=O)N2c3ccccc3CC2C)c2ccccc2c1=O (stereo unspecified) 80.7%, CC(C)(C)c1ccc(OC2=CS(=O)(=O)c3ccccc32)cc1 79%, CCOc1ccccc1N(CC(=O)NC1CCCCC1)C(=O)CCCC(=O)Nc1ccccn1 79.8%, c1ccc2c(C[n+]3csc4ccccc43)cccc2c1 76.7%
